Calls of active or inactive are those of the source.

One experiment has as its target Albumin (Bos taurus) (UniProt P02769). As to the kind of experiment: compounds binding labelled BSA control protein – biochemical, small-molecule microarray, Alexa647 label, 635/667 nm fluorescence, artefact control for SMM control protein annotation, profiling panel (AID 1118).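 Further: score merges 667 nm emission intensity and signal-to-noise per printed compound spot.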 Conditions: BSA-A647 binding, fluorescence 635 nm, higher = more signal.
The nature of experiment [1]: probe aXIP binding to arrayed compounds – biochemical, NeuroSMM set, 635/667 nm fluorescence, primary screen (AID 1119).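 Further: probe is the protein aXip251-270 applied at 1 µg/mL to compound-printed slides; binding of probe to printed compounds measured as 667 nm fluorescence plus signal to noise.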 Conditions: small-molecule microarray, higher = more signal, called active from +8 up or from −8 down.
The nature of experiment [2]: probe aNOTCH3 binding on compound microarray – biochemical, small-molecule microarray, 635/667 nm fluorescence, primary screen (AID 1120).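 Further: probe is a biotin-tagged antibody raised against NOTCH3 rather than NOTCH3 protein; score merges spot fluorescence near 667 nm with spot signal to noise.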 Conditions: higher = more signal.
The nature of experiment [3]: probe aNOTCH2 binding on compound microarray – biochemical, small-molecule microarray, 635/667 nm fluorescence, primary screen (AID 1121).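 Further: score merges feature fluorescence read at 667 nm with its signal to noise.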 Conditions: higher = more signal.
The target of experiment [4] is Carbonic anhydrase 2 (Homo sapiens) (UniProt P00918). As to the kind of experiment: compounds binding carbonic anhydrase 2 – biochemical, small-molecule microarray, Alexa647-labelled CAII, profiling panel (AID 1122). Conditions: CAII-A647 binding fluorescence, higher = more signal.
Experiment [5] is described as follows: COS7 lysate on small-molecule microarray, probe aHis, 635 nm (AID 1123).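 Further: z-score combines 667nm fluorescence intensity with signal-to-noise per printed compound spot.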 Conditions: COS7 cell lysate, fluorescence, higher = more signal.
A short description of experiment [6]: probe aLAP1 signal on lysate-treated microarray – cell lysate, small-molecule microarray, COS7 lysate, primary screen (AID 1124).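 Further: lysate comes from COS7 cells expressing LAP1 and is applied at 0.3 µg/mL; score merges spot fluorescence near 667 nm with signal-to-noise over triplicate slides.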 Conditions: probe aLAP1, fluorescence, higher = more signal.
In the next experiment the test system is Sam68 (KHDRBS1). As to the kind of experiment: compounds binding KHDRBS1 protein – biochemical, small-molecule microarray, 635 nm fluorescence, primary screen (AID 1125).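 Further: score merges 667 nm channel intensity with signal to noise over triplicate slides.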 Conditions: higher = more signal.
Experiment [7] deals with Chordin-like protein 2 (CHRDL2). As to the kind of experiment: compounds binding chordin-like 2 – biochemical, small-molecule microarray, 635 nm fluorescence, primary screen (AID 1126).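 Further: printed compound slides probed with Chrdl2 protein at 4 µg/mL for 1 h at 4 C; score merges 667 nm emission intensity with signal to noise over three replicate slides.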 Conditions: fluorescence 635 nm, higher = more signal.
Experiment [8] addresses Concanavalin-A (Canavalia ensiformis) (UniProt P02866). As to the kind of experiment: compounds binding concanavalin A lectin – biochemical, small-molecule microarray, Alexa647 label, 635 nm, artefact control for SMM control protein annotation, primary screen (AID 1127).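 Further: z combines 667 nm emission intensity with signal-to-noise across three replicate slides.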 Conditions: ConA-A647 binding fluorescence, higher = more signal.
Experiment [9] is described as follows: compounds binding Alexa647 anti-His antibody – biochemical, small-molecule microarray, 635 nm fluorescence, artefact control for SMM control protein annotation, primary screen (AID 1128).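 Further: score merges feature fluorescence with signal-to-noise for each printed compound spot.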 Conditions: higher = more signal.
The test system of experiment [10] is Human papillomavirus type 1a E7 protein (residues 1-88). As to the kind of experiment: HPV1a E7 small-molecule binders, primary screen, biochemical, small-molecule microarray, residues 1-88, 635 nm (AID 1129). Conditions: small-molecule microarray binding, fluorescence 635 nm; higher = more signal.
In experiment [11] the target is Focal adhesion kinase 1 (Homo sapiens) (UniProt Q05397). Kind of experiment: PTK2 protein binding on printed compound slides – biochemical, small-molecule microarray, 635/667 nm fluorescence, BSA, DTT, primary screen (AID 1130).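 Further: composite of spot emission at 667 nm and signal to noise over triplicate slides.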 Conditions: 635 nm fluorescence, higher = more signal.
In experiment [12] the test system is Fibrinogen (Alexa647-labelled). Kind of experiment: Alexa647-fibrinogen binding to printed small molecules – biochemical, small-molecule microarray, 635/667 nm fluorescence, artefact control for SMM control-protein annotation, profiling panel (AID 1131).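 Further: z-score merges 667 nm fluorescence with per-spot signal-to-noise over triplicate slides.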 Conditions: fibrinogen-A647 binding fluorescence, higher = more signal.
The target of experiment [13] is Follistatin (Homo sapiens) (UniProt P19883). As to the kind of experiment: FST protein binding to printed compounds – biochemical, small-molecule microarray, 635/667 nm fluorescence, primary screen (AID 1132). Conditions: 635 nm fluorescence, higher = more signal.
The target in experiment [14] is Fibroblast growth factor 2 (Homo sapiens) (UniProt P09038). As to the kind of experiment: basic fibroblast growth factor binding to printed compounds – biochemical, small-molecule microarray, 635/667 nm fluorescence, primary screen (AID 1133). Conditions: FGF2, fluorescence 635/667, higher = more signal.
The nature of experiment [15]: JC-1 mitochondrial potential readout, lung cancer cells – cell-based, A549, JC-1 fluorescence, basal, 24 h, 100 nL, profiling panel (AID 1138).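 Further: A549 lung adenocarcinoma cells under basal conditions with no added stimulus; test concentration not given here.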 Conditions: higher = more signal.
In the next experiment the test system is Lefty1. As to the kind of experiment: Lefty1 protein binding to printed compounds – biochemical, small-molecule microarray, 635/667 nm fluorescence, primary screen (AID 1139). Conditions: fluorescence 635/667, higher = more signal.
For experiment [16], the system named is wheat germ agglutinin (Triticum aestivum), Alexa647-labelled. As to the kind of experiment: Alexa647-WGA lectin binding to printed small molecules – biochemical, small-molecule microarray, 635/667 nm fluorescence, artefact control for SMM control-protein annotation, profiling panel (AID 1140).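 Further: score merges 667 nm feature emission with signal to noise over triplicate slides.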 Conditions: WGA-A647 binding, 635 nm fluorescence, higher = more signal.

The target of experiment [17] is Luciferin 4-monooxygenase (Photinus pyralis) (UniProt P08659). Kind of experiment: inhibition of purified Photinus pyralis luciferase – biochemical, luminescence, purified enzyme, 2006 set, primary screen (AID 1141).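 Further: cell-free assay with purified firefly luciferase at 100 ng per well in PBS; test concentration not given here.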 Conditions: purified firefly luciferase, SteadyGlo luminescence, 30 min; higher = more signal, called active from +8 up or from −8 down.
Luciferin 4-monooxygenase (Photinus pyralis), sequence (P08659 whole entry, looked up): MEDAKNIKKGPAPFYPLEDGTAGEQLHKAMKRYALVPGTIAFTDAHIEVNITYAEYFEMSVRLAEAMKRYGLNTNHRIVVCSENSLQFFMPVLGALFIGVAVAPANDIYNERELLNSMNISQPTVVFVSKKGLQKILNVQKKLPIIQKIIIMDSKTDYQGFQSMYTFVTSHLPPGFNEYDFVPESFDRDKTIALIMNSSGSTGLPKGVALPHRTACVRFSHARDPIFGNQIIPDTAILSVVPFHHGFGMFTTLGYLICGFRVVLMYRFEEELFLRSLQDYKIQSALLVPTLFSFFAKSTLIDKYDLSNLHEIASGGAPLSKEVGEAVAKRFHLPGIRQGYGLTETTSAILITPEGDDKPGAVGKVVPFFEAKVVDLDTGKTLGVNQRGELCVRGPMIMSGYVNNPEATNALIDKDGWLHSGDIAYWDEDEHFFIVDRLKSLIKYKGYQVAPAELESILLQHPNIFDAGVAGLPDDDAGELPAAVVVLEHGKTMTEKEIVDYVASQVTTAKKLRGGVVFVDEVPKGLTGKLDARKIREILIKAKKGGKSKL

Albumin (Bos taurus), sequence (P02769 whole entry, looked up): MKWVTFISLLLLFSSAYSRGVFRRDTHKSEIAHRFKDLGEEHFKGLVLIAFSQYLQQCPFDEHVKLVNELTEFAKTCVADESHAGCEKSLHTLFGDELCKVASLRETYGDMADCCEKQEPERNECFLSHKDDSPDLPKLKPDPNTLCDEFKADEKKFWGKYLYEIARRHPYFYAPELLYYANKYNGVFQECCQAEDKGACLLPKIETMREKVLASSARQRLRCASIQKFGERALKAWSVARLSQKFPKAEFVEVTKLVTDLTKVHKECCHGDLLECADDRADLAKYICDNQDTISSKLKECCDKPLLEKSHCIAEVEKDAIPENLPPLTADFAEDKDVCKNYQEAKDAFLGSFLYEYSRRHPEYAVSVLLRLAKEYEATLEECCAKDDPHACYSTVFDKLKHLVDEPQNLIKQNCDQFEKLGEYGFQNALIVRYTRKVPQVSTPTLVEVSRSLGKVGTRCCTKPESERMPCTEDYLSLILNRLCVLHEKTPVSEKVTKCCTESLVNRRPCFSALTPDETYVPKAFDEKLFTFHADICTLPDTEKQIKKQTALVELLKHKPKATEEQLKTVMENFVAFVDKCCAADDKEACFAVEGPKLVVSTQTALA
Follistatin (Homo sapiens), sequence (P19883 whole entry, looked up): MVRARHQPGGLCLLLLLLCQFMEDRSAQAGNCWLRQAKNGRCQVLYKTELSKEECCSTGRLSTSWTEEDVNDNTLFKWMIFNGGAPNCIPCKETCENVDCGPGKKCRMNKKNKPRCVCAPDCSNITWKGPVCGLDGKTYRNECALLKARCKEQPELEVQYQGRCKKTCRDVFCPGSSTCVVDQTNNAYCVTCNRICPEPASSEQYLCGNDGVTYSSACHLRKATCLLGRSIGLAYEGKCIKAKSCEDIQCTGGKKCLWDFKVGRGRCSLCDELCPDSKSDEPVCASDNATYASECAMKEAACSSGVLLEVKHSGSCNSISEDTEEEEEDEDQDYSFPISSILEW
Fibroblast growth factor 2 (Homo sapiens), sequence (P09038 whole entry, looked up): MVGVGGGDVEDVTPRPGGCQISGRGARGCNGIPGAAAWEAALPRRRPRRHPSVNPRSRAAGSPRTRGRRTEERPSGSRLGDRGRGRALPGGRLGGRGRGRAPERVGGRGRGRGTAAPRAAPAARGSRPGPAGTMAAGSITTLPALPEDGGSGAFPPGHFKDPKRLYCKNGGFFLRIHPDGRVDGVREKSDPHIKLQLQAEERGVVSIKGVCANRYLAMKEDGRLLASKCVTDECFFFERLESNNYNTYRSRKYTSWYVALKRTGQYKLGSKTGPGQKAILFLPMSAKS
Concanavalin-A (Canavalia ensiformis), sequence (P02866 whole entry, looked up): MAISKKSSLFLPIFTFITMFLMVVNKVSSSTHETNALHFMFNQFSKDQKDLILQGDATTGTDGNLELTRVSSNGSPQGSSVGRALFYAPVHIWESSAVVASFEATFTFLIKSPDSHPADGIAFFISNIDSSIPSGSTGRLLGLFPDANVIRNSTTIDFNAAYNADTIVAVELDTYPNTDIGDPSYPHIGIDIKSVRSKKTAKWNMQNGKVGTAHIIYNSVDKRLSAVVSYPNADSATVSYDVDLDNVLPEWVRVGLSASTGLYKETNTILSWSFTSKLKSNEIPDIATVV
Focal adhesion kinase 1 (Homo sapiens), sequence (Q05397 whole entry, looked up): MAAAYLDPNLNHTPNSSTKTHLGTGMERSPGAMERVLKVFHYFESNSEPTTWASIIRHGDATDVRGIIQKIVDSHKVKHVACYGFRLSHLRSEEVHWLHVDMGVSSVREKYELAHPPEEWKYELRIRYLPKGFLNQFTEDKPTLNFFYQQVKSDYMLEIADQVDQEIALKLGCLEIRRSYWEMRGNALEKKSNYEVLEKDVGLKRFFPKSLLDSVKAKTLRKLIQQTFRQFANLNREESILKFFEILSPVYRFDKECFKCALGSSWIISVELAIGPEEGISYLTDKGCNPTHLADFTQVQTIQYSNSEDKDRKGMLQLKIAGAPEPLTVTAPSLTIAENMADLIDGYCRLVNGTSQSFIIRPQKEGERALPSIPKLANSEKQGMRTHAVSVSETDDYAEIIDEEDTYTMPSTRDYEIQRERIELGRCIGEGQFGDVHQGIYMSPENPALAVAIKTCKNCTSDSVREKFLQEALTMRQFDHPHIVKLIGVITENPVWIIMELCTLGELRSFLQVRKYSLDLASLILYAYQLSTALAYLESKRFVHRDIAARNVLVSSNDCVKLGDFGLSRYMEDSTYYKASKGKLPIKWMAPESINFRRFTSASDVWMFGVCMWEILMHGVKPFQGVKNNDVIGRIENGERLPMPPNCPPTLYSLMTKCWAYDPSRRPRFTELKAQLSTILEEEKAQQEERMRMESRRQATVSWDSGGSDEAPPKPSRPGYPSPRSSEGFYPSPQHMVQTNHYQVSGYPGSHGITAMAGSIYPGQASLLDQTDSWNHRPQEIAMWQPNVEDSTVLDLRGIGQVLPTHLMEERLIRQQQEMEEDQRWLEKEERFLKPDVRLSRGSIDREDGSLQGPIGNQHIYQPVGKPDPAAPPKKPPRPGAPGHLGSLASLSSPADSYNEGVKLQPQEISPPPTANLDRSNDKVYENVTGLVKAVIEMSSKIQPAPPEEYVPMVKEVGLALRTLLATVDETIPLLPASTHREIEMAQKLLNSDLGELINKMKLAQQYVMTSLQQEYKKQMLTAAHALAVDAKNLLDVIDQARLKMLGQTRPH

For `CC(C)N1C(=O)c2ccccc2[C@@H](C(=O)NC2CC2)[C@@H]1c1ccc(CO)cc1`, the composite z-score is 0.368 in the experiment with Albumin (Bos taurus); 0.0246 in [2]; -0.161 in [3]; 0.742 in [4]; 0.467 in experiment [5]; 0.37 in experiment [6]. Moreover, the composite z-score in the experiment on Sam68 (KHDRBS1) is 0.343; in experiment [7] it was 0.593; in [8], 0.697; in experiment [9], 1.89; in experiment [10], 0.934; in [11] it was -0.361. Besides, the composite z-score in experiment [12] stood at 0.868; in experiment [13] it was 1.04; in experiment [14], 1.08; in the experiment on Lefty1 it was 0.147; in experiment [16] it was 0.22. For the same compound, the composite Z-score in experiment [1] is 0.131 (inactive). In addition, the z-score was 1.04 in experiment [15] and -0.161 (inactive) in experiment [17].
As for `CCC(CC)C(O)C1C=CC2C(=O)N(c3ccccc3)C(=O)C2N1Nc1ccc(C(C)C)cc1` (stereo not given), the composite z-score was determined as 0.682 with Albumin (Bos taurus); 0.213 in [2]; 0.197 in [3]; 0.691 in experiment [4]; 2.24 in experiment [5]; 0.359 in experiment [6]. Moreover, the composite z-score in the experiment with Sam68 (KHDRBS1) is 1.3; in [7], -0.0149; in experiment [8], 0.922; in experiment [9] it was 0.489; in [10] it was 1.22; in experiment [11], 0.902. The composite z-score in experiment [12] is 0.978; in [13], 1.01; in experiment [14] it was 0.524; in the experiment on Lefty1, 0.0342; in experiment [16] it was 1.08. Moreover, in [1], the composite Z-score is 0.15 (inactive). The z-score is -0.202 in [15] and -1.58 (inactive) in [17].
For `C=C(C(=O)CC[C@@H](OC(C)=O)c1ccc(CO)o1)C(C)C`, the composite z-score is -0.307 with Albumin (Bos taurus); 0.706 in [2]; -0.0911 in experiment [3]; 0.846 in experiment [4]; 0.445 in [5]; 0.119 in [6]. In addition, the composite z-score is 0.285 with Sam68 (KHDRBS1); 0.8 in experiment [7]; 0.771 in experiment [8]; 0.922 in [9]; -0.218 in experiment [10]; -0.26 in [11]. Besides, the composite z-score in experiment [12] was 0.454; in experiment [13], 1.33; in experiment [14], 1.49; in the experiment with Lefty1 it was 1.59; in experiment [16], -0.0963. Besides, the composite Z-score in experiment [1] was 1.58 (inactive). Moreover, the z-score was -0.246 in experiment [15] and -1.76 (inactive) in experiment [17].
Regarding `OCCCC1=CC(c2ccc(CN3CCCC3)cc2)N(Cc2sc3ccccc3c2Cl)CC1` (stereo not given), the composite z-score with Albumin (Bos taurus) is -0.38; in experiment [2], 0.191; in [3], -0.0293; in experiment [4], 0.483; in [5] it was 0.504; in [6] it was -0.456. Further, the composite z-score in the experiment with Sam68 (KHDRBS1) came to 0.982; in [7], 0.608; in experiment [8], 0.913; in experiment [9] it was 2.68; in experiment [10], 1.07; in [11], 0.609. Moreover, the composite z-score in experiment [12] is 0.311; in experiment [13] it was 1.19; in [14] it was 1.38; in the experiment with Lefty1 it was 0.649; in experiment [16], 0.483. Moreover, the composite Z-score in [1] was -0.404 (inactive). The z-score in experiment [15] is 2.11; in experiment [17] it was -1.01 (inactive).
Consider `COCCOC(=O)N1C(=O)[C@@]2(c3cc(C#CC4=CCCCC4)ccc31)[C@H](c1ccccc1OCCO)N1[C@H](c3ccccc3)[C@H](c3ccccc3)OC(=O)[C@H]1[C@@H]2C(=O)N1CCCCCCC1`, for which the composite z-score was -0.0107 in the experiment with Albumin (Bos taurus); -0.582 in experiment [2]; -0.26 in [3]; 0.592 in experiment [4]; 2.23 in [5]; 0.22 in experiment [6]. The composite z-score in the experiment on Sam68 (KHDRBS1) is 1.34; in experiment [7], 0.323; in experiment [8] it was 0.592; in experiment [9], 0.778; in experiment [10] it was 1.22; in [11], 0.724. The composite z-score in experiment [12] worked out at 0.767; in experiment [13], 1.24; in [14], 1.14; with Lefty1 it was 0.277; in experiment [16] it was 0.405. The composite Z-score in experiment [1] is 0.181 (inactive). Moreover, the z-score in [15] was -0.433; in experiment [17] it was -0.22 (inactive).
For the compound `CCCCN1CC=CC23O[C@@H]4/C=C\CCC(C)OC(=O)C4[C@H]2C(=O)N(C(CO)C(C)C)[C@@H]3C1=O` (stereo not given in full), the composite z-score was 0.751 in the experiment with Albumin (Bos taurus); -0.126 in experiment [2]; -0.12 in [3]; 0.815 in [4]; -0.407 in experiment [5]; 1.13 in experiment [6]. The composite z-score in the experiment on Sam68 (KHDRBS1) was -0.468; in experiment [7], 0.212; in experiment [8], -0.409; in experiment [9], -0.0545; in experiment [10] it was -0.205; in [11] it was -0.35. Besides, the composite z-score in [12] was -0.188; in experiment [13], 0.508; in [14] it was 0.149; in the experiment with Lefty1, 0.774; in [16], -0.0541. Also, in experiment [1], the composite Z-score is 0.443 (inactive). In addition, the results for the z-score in experiment [15] and in [17] were -0.0444 and 0.323 (inactive), respectively.

The values are drawn from PubChem BioAssay.
